# Screening data from PubChem BioAssay.
# PfHsp90 yeast 2 = growth inhibition of yeast expressing Plasmodium Hsp90; AID 504621; 310,000 compounds, 0.32% hits; S. cerevisiae expressing PfHsp90, BacTiter-Glo ATP, 48 h; yeast lacking PDR1 and PDR3 efflux regulators; inhibition, % at 9.4 µM;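 active = every replicate shows inhibition above about 80%, whatever the replicate mean, limit read from the data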;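 also: 0% = DMSO neutral controls and 100% = 20 µM radicicol positive controls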
# NLRP3 yeast inh = NALP3 inhibition in yeast; Yeast reconstituted NLRP3/ASC/caspase-1, beta-gal luminescence, 24 h; inhibition, % at 10 µM; 330,000 compounds, 0.39% hits; AID 2825;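 active = inhibition of 50% or more; inactive = inhibition below 50%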;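 also: plate controls were induced DMSO wells for no effect and uninduced yeast grown without galactose for full effect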
# tim23-1 inh = tim23-1 yeast growth inhibition; S. cerevisiae tim23-1 growth, BacTiter-Glo luminescence, 24 h; inhibition, % at 20 µM; 330,000 compounds, 1.3% hits; AID 463212;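 active = growth inhibition of the mutant yeast at or above 50%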;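 also: temperature-sensitive mutant grown at 25 °C; plate controls were DMSO-treated mutant yeast for no effect and medium wells lacking yeast for full effect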
# TIM10 inh = growth inhibitors of TIM10 yeast strain; S. cerevisiae TIM10 strain growth, BacTiter-Glo luminescence, 24 h; inhibition, % at 10 µM; 330,000 compounds, 1.4% hits; AID 463195;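 active = inhibition of 40% or more at the single tested concentration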;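 also: wild-type TIM10 isogenic control strain grown at permissive 25 °C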
# tim10-1 inh = tim10-1 yeast growth inhibition; S. cerevisiae tim10-1 ts strain growth, BacTiter-Glo, 24 h; inhibition, % at 20 µM; 330,000 compounds, 2.2% hits;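 active = inhibition of at least 40%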;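 also: mutant grown at 25 °C; 0% = DMSO wells with yeast and 100% = wells holding no yeast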
# tim10-1 confirm = tim10-1 yeast growth inhibition, confirmed | shares compounds with tim10-1 inh | S. cerevisiae tim10-1 ts strain growth, BacTiter-Glo, 24 h | inhibition, % at 20 µM | 7,400 compounds, 56% hits;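 active = inhibition of yeast growth at or above a set limit in either of two repeat tests at 20 µM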;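 also: tim10-1 mutant grown at permissive 25 °C to find synthetic lethal compounds; 0% = DMSO yeast wells and 100% = medium wells without yeast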
# TIM10 conf = TIM10 yeast growth inhibition, confirmed. 4,600 compounds, 63% hits. inhibition, % at 10 µM. S. cerevisiae tim10 strain growth, BacTiter-Glo luminescence, 24 h. shares compounds with TIM10 inh;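 active = inhibition of yeast growth at or above a set limit in either of two replicates at 10 µM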;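 also: this counterscreen used the strain with wild-type TIM10; 0% = yeast with DMSO and 100% = medium wells lacking yeast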
# tim23-1 conf = tim23-1 yeast growth inhibition, confirmed. shares compounds with tim23-1 inh. S. cerevisiae tim23-1 growth, BacTiter-Glo luminescence, 24 h. inhibition, % at 20 µM. 4,400 compounds, 83% hits. AID 463218;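 active = inhibition above about 39% in either of two replicate wells at 20 µM, limit read from the data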;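 also: temperature-sensitive tim23-1 mutant grown at 25 °C; 0% = DMSO wells with yeast and 100% = medium wells without yeast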
# An asterisk follows results filed as active; x = no result shown. Shown are actives, neighbours in structure and some others; about 3.7% of the full set was active somewhere.
SMILES,PfHsp90 yeast 2,NLRP3 yeast inh,tim23-1 inh,TIM10 inh,tim10-1 inh,tim10-1 confirm,TIM10 conf,tim23-1 conf
CC(C)(C)c1cc(-c2csc(Nc3ccccc3)[n+]2Cc2ccc(C(=O)O)cc2)cc(C(C)(C)C)c1O,-137.5,-20.1,54.1*,38.4,45.6*,57.0*,x,52.9*
CC12C(=O)N(c3ccc(OC(=O)c4ccco4)cc3)C(=O)C1C1c3ccccc3C2c2ccccc21 (stereo unspecified),25.9,-5.2,3.1,-5.2,3.6,x,x,x
CC1Sc2ccc(S(=O)(=O)CCC(=O)Nc3ccccc3Cl)cc2NC1=O (stereo unspecified),-11.4,3.8,11.3,-5.1,11.7,x,x,x
Cc1ccc(S(=O)(=O)N2CCN(C(=O)C3Cc4ccccc4CN3C(=O)c3ccco3)CC2)cc1 (stereo unspecified),8.7,5.8,5.1,3.9,7.8,x,x,x
Cc1ccc2[nH]c3c(c2c1)CN(C(=O)CN1CCN(C(=O)c2ccco2)CC1)CC3,x,15.3,12.6,-10.6,-28.7,x,x,x
OC(CN1CCN(c2ccccn2)CC1)Cn1c2ccc(Cl)cc2c2cc(Cl)ccc21 (stereo unspecified),-0.6,30.8,54.9*,-28.4,47.2*,20.9,x,-39.5
CCN(CC)c1ccc(NC(=O)c2cc(Cl)ccc2OC)cc1,-15.4,22.4,50.0*,25.8,42.5*,31.8*,x,43.8*
Cc1ccc(S(=O)(=O)c2nc(S(C)(=O)=O)sc2N2CCC(O)CC2)cc1,-57.6,-10.2,-8.4,1.2,-3.6,x,x,x
CC(C)(C(=O)c1ccccc1)/[N+]([O-])=C/c1ccccc1F,6.0,-9.6,13.7,-17.3,18.6,x,x,x
c1csc(-c2csc3nc(CN4CCOCC4)nc(NCc4ccc5c(c4)OCO5)c23)c1,-2.0,12.5,54.0*,46.7*,46.5*,37.8*,38.5*,50.6*
O=C(NC(=S)NNC(=O)c1ccccc1[N+](=O)[O-])c1ccccc1,17.8,0.4,50.0*,50.9*,41.2*,52.3*,56.0*,52.8*
Cc1cccc(/C(N)=N/OC(=O)CCc2ccccc2)c1,-33.7,20.5,63.0*,52.6*,58.9*,52.0*,46.2*,45.8*
Cc1ccc(S(=O)(=O)c2c(C)nn(C(C)(C)C)c2OC(=O)c2ccc(Br)o2)cc1,-17.2,44.7,69.5*,42.2*,49.9*,37.4*,34.6*,48.7*
Cc1nc2cc(C(=O)NCc3ccc4c(c3)OCO4)ccc2n1-c1ccc(Br)cc1,6.5,-2.2,52.1*,14.8,47.1*,39.0*,x,47.6*
O=C(/C=C/c1ccco1)N1CCN(c2ccccc2)CC1,9.0,24.5,-2.9,9.1,13.8,x,x,x
CCN(Cc1ccccc1)C(c1ccccn1)c1nnnn1C1CCCCC1 (stereo unspecified),16.1,8.7,62.0*,60.5*,41.9*,51.1*,62.0*,64.6*
Cn1c(N)c(C(=O)COC(=O)/C=C/c2ccc(S(=O)(=O)N3CCOCC3)cc2)c(=O)n(C)c1=O,5.6,4.7,12.6,-12.3,-1.4,x,x,x
O=C1CCC/C=C\C[C@H](CC(=O)N(CCO)Cc2ccccc2)C(=O)N2CCC[C@@H]2CO1,8.7,14.5,-18.1,-7.9,-12.5,x,x,x
Brc1ccc(-c2nc(N/N=C/c3cccnc3)c3ccccc3n2)cc1,15.1,17.2,80.5*,67.4*,82.0*,6.3,55.5*,85.9*
COCCSc1ccccc1C(=O)Nc1ccccc1C#N,-9.0,15.6,5.3,-0.1,6.1,x,x,x
Cc1cccc(Nc2nc(-c3sc(C)nc3C)cs2)c1,-8.1,-5.4,42.5,36.0,22.5,x,x,x
CCN1CCN(c2ccc(S(=O)(=O)N3CCCCC3)cc2NC(=O)/C=C/c2ccc(Cl)cc2)CC1,5.1,x,x,x,x,x,x,x
CCc1cccc2c(C(=S)N3CCOCC3)c[nH]c12,13.8,6.8,-0.6,8.2,19.5,x,x,x
CC(C)N(CC(=O)Nc1ccc(Cl)cc1C(F)(F)F)C(=O)CCl,0.1,12.3,55.3*,66.5*,47.4*,58.8*,56.0*,53.6*
COCCNC(=O)/C(C#N)=C/c1ccccc1Br,-7.5,15.6,79.0*,76.2*,72.3*,74.2*,68.5*,76.5*
SMILES,PfHsp90 yeast 2,NLRP3 yeast inh,tim23-1 inh,TIM10 inh,tim10-1 inh,tim10-1 confirm,TIM10 conf,tim23-1 conf
Cc1cc(NC(=O)OC2CCCCC2)ccc1[N+](=O)[O-],-26.4,27.6,53.2*,33.6,48.7*,24.9,x,55.2*
CC1Cc2ccccc2N1C(=S)NC(=O)c1cccc(Br)c1 (stereo unspecified),-164.6,9.8,52.1*,59.0*,44.4*,32.1*,5.2,58.1*
NC(=O)SCC(=O)Nc1ccc(Cl)c(Cl)c1,-0.6,22.9,79.8*,-26.8,70.9*,31.0*,x,76.3*
c1ccc(-c2noc(-c3ccc4c(c3)OCO4)n2)nc1,68.9,21.4,51.5*,34.3,49.5*,39.9*,x,59.8*
Cc1cc(-c2ccc(C)c(S(=O)(=O)NCCC(C)N3CCCCCC3)c2)on1 (stereo unspecified),-11.9,4.3,-6.6,-2.5,-10.1,x,x,x
CCCCCCC(=O)Nc1nc(C)c(-c2csc(Nc3ccc(Cl)cc3)n2)s1,-3.0,5.7,23.6,22.6,39.2,x,x,x
CCC1CCc2sc(C(=O)N3CCN(c4ccccn4)CC3)cc2C1 (stereo unspecified),8.3,24.6,55.9*,30.5,45.9*,34.5*,x,55.8*
FC(F)C(F)(F)c1cc(-c2ccc(Cl)cc2)n[nH]1,x,17.3,52.3*,21.9,51.5*,41.8*,x,41.5*
Cc1ccc2nc(SCc3ccc([N+](=O)[O-])cc3)[nH]c2c1,-5.1,14.9,79.2*,55.4*,41.8*,41.7*,23.7,79.2*
COC(=O)C1=C(C)N(c2ccc(Cl)cc2)/C(=C/c2ccc(O)cc2)C1=O,16.7,6.8,6.8,1.2,-3.0,x,x,x
CN1CCN(C2=Cc3ccccc3Sc3cc(F)c(F)cc32)CC1,32.9,16.4,-6.2,17.1,38.1,x,x,x
COc1cc(/C=C/C(=O)c2ccc([N+](=O)[O-])o2)ccc1O,111.7*,49.1,95.5*,96.6*,96.2*,97.2*,99.1*,99.2*
O=C(N/N=C/c1ccco1)c1ccccc1OCc1ccccc1Cl,-2.7,8.8,50.6*,42.2*,43.9*,41.4*,37.6*,48.2*
O=C(CSc1cn[nH]n1)Nc1nc2ccccc2s1,-7.9,6.9,-2.1,6.6,-36.8,x,x,x
COc1ccc2nc3oc(C(=O)N4CC(C)CC(C)C4)cc3cc2c1 (stereo unspecified),-13.6,18.8,53.8*,14.7,59.3*,4.8,x,41.1*
COc1cc(C(=O)OCC(=O)N2CCC(C)CC2)cc2c1OCCO2,5.9,8.1,22.5,6.2,-3.6,x,x,x
Cc1ccc(SSc2cc(C)ccc2N)c(N)c1,18.4,17.6,29.2,11.1,18.1,x,x,x
O=C(O)c1ccc2c(c1)-c1cc(C(=O)O)ccc1S2(=O)=O,1.9,10.3,-1.5,-0.6,-2.7,x,x,x
